# Results: ChEMBL document CHEMBL4513216, “Probing the Open Global Health Chemical Diversity Library for Multistage-Active Starting Points for Next-Generation Antimalarials” (ACS Infect Dis, 2020)
# Out of some 65,000 compounds screened, about 2,100 (3.2%) showed an effect of 50% or more. The median lay at about -52%. The sample holds strong results, similar compounds and a random draw of the others, so the mix is not that of the screen.
# Tested on: Plasmodium falciparum
# Assay: Screen against P. falciparum Asexual Blood Stage (ABS), at 5uM
# Assay type: functional, Dd2
# Details: tested at 5 uM
row,SMILES,INHIBITION
1,Cc1cc2cc(CNC3CCN(CC(=O)N(C)C)CC3)oc2cc1C,-159%
2,c1cc(CN2C[C@@H]3OCCN(CC4CC4)[C@@H]3C2)n[nH]1,7.58%
3,Fc1ccc(CN2CCC3(CCN(Cc4nccs4)CC3)C2)cc1,57.9%
4,Cc1nc(N2CCC(C)CC2)ncc1-c1cc(O)nc(N2CCCC2)n1,-113%
5,O=C(C1CCC1)N1CCN(Cc2ccsc2)[C@H]2CS(=O)(=O)C[C@H]21,-87.7%
6,C=C1C(C)(C)[C@@H]2CC[C@]1(C(=O)N1CCC(n3cc(CO)nn3)CC1)C2,-90.8%
7,CC(C)c1cc(NC(=O)CNC2CCc3ncnn3C2)on1 (stereo not drawn),-54%
8,COc1cc2c(cc1CN1C[C@@H](CN3CCOCC3)[C@@H](CO)C1)CCC2,21.7%
9,Cc1ccc(OC2(C(=O)NC(C)Cc3ccncc3)CCNCC2)cc1 (stereo not drawn),-39.1%
10,CCCNC(c1ccc(F)cc1)c1cccnc1 (stereo not drawn),35.6%
11,Fc1ccc(-n2cccn2)c(CN2CCCCC2CCn2ccnc2)c1 (stereo not drawn),7.69%
12,COc1ccc(C(C)NCc2c[nH]nc2C)cc1OC (stereo not drawn),-59.7%
13,CCS(=O)(=O)N[C@H]1CN(Cc2noc(COC)n2)C[C@@H]1C1CC1,-96.2%
14,CN(C)c1ccc(C(=O)NCc2cccnc2-n2cncn2)cc1F,-20.3%
15,COCCN(C)C(=O)c1nc2c(s1)CCCN2c1ccc(C)nn1,-53.3%
16,COc1cccc(O)c1CN1CCCC(Nc2cccc(F)c2)C1 (stereo not drawn),51.3%
17,CN1C(Cn2cccn2)C[C@@H]2CN(Cc3nccs3)CC[C@@H]21 (stereo partly drawn),-108%
18,CNC(=O)N1C[C@@H]2C[C@H](C(=O)Nc3cccnc3)[C@H](C1)O2,-142%
19,N#Cc1cccc(C(=O)N2CCN(c3ncccn3)CC2)c1,-150%
20,Cc1nn(C)c(C)c1C(=O)NC(C)CC(=O)c1cccs1 (stereo not drawn),-35.4%
21,Cc1ccc(C(=O)N2CCC(Oc3ccc(C)c(C)c3)CC2)c(=O)[nH]1,-19.9%
22,CN1CCCC1CNC(=O)CCOc1ccc(Br)cc1 (stereo not drawn),62.6%

row,SMILES,INHIBITION
1,Cc1ccc(OCc2nnc(SCC3CCCN(C)C3)o2)cc1 (stereo not drawn),29.8%
2,O=C(O)c1cc2c(nc1-c1ccoc1)CCN(CC1CCOC1)CC2 (stereo not drawn),-108%
3,CC(Cn1ccnc1)NC(=O)N1CCN(Cc2ccncc2)CC1 (stereo not drawn),-125%
4,Cc1ccc(-c2cn[nH]c2C2CCCN(c3ncccn3)C2)cc1 (stereo not drawn),-1.86%
5,O=C(C1CNCCN1C(=O)CCOc1ccccc1)N1CCOCC1 (stereo not drawn),-116%
6,Cn1nc(C(=O)N2CCSCC2)cc1NC(=O)c1ccco1,-104%
7,c1ccc(N2CCCC2)c(NCc2ccncc2)c1,-27.2%
8,Cc1nc(NC(C)C)nc2c1CN(Cc1nccn1C)CC2,-27.4%
9,CNS(=O)(=O)c1cccc(C(C)NCc2ccccc2)c1 (stereo not drawn),59.4%
10,CC(=O)N1CCN(c2ccccc2CNc2cc(F)cc(F)c2)CC1,14%
11,COc1cccc(N2CCN(CCC(=O)NC3CCCCC3)CC2)c1,-28.7%
12,Cc1cc2ccccc2n1CCC(=O)N1CCCC2(CC1)CNC(=O)O2 (stereo not drawn),21.3%
13,O=C(CCN1CCCO1)NC1CCCN(CC2CCCCC2)C1 (stereo not drawn),-105%
14,CC(C)(C)n1nnnc1CN(Cc1ccccc1)Cc1ccc(Cl)cc1,67.5%
15,CN(C)CC1CSCCCN1C(=O)c1ccc(C(C)(C)C)cc1 (stereo not drawn),2.97%
16,CCc1cc(N2CCCNCC2)n2nc(C)c(C)c2n1,54.5%
17,COc1ccc2nc(C[C@@H]3C[C@@H](C(C)C)[C@H](CN)C=C3C)[nH]c2n1,68.7%
18,CN1CCCc2cc(-c3cncn3CCNC3CCS(=O)(=O)C3)ccc21 (stereo not drawn),-79.3%
19,CCN(CC)C(=O)c1ccn(COc2cccc(Cl)c2Cl)n1,-133%
20,CO[C@H]1CN(C)S(=O)(=O)[C@@]12CCN(Cc1ccccc1)C2,-53.8%
21,COCCN1CCN(Cc2c(C)noc2C)Cc2ccc(C)nc21,-54%
22,CN1CCC(N(Cc2ccco2)S(=O)(=O)c2ccc(Cl)cc2)CC1,56.8%

row,SMILES,INHIBITION
1,CO[C@H]1C[C@@H](O)C12CCN(C(=O)CCCOc1ccccc1)CC2,-224%
2,CCOC(=O)N1CC(=O)N(Cc2ccc(OC)cc2)CC(O)C1 (stereo not drawn),-109%
3,Cc1ncc(CN(C)CCO)c2cc(C(=O)c3ccc(Br)cc3)oc12,49.9%
4,Cn1cc(C[C@H]2[C@H](O)CCN2Cc2ccc(F)cc2)cn1,6.42%
5,COc1ccccc1-c1ncc(CN2CCCC(CCC(N)=O)C2)s1 (stereo not drawn),-43.7%
6,O=C(N[C@@H]1CCNC[C@H]1O)c1ccccc1OC(F)(F)C(F)F,-173%
7,Cc1csc(N2CCCN(C(=O)C3(C#N)CCCC3)CC2)n1,63%
8,Cc1nn(C)c2c(=O)n(C(C)C)c(NCCc3ccccc3)nc12,13.9%
9,CN(C(=O)CN1CCOC(Cn2cccn2)C1)c1nccs1 (stereo not drawn),-24.5%
10,COc1ccc(S(=O)(=O)N2C[C@@H]3CN(C)CCO[C@@H]3C2)cc1,60.2%
11,CN(C)C(=O)c1cnn2c1OCCC2,-117%
12,COc1ccc(CN2C[C@@H](CN(C)C)[C@@H](CO)C2)cc1CN1CCCC1,-71%
13,CCOC(=O)C1CCN(C(=O)CN2CCCC2c2ccccc2C)CC1 (stereo not drawn),28.2%
14,CCOc1ccccc1C(N)CC(C)C (stereo not drawn),33.2%
15,CCOCC(O)CN1CCN(C(=O)c2ccc(N(C)C)nc2)CC1 (stereo not drawn),-72.5%
16,CN1CCN(Cc2ccc(Cl)cc2)CC1C(=O)O (stereo not drawn),-94.1%
17,CN(C)CCCNC(=O)c1cc(-c2ccc3c(c2)CCO3)n[nH]1,-55.4%
18,Cc1ccccc1NC(=O)N1CCN(Cc2noc(C3CC3)n2)CC1,-69.4%
19,COc1ccc(NC2(C(=O)N3CCn4cncc4C3)CCCC2)cc1,-27.6%
20,CCCNC(=O)C1CCCN(c2ccc3nncn3n2)C1 (stereo not drawn),-47.2%
21,CN(C)c1nc2c(c(N(C)Cc3n[nH]c4c3CCCCC4)n1)CCNC2,40%
22,Cc1cnc(C(=O)NC(CN2CCCC2=O)c2ccccc2)cn1 (stereo not drawn),69.6%

row,SMILES,INHIBITION
1,COCc1ncn2c1CN(C(=O)Nc1cccc(OC)c1)CC2,-101%
2,Cc1nc(CN2CCCC(N(C)CCc3ccncc3)C2)no1 (stereo not drawn),-138%
3,CCCc1nc2c(c(C)c(C)n2Cc2ccccn2)c(N)c1CC,59.4%
4,COc1ccc(CN2CCCC2c2cccc(F)c2)c(OC)c1OC (stereo not drawn),60.2%
5,c1ccc(C2(CNCc3cnc(N4CCOCC4)nc3)CC2)cc1,-22.6%
6,CN(Cc1ccco1)C[C@H]1OC[C@@H]2CCN(Cc3ccncc3)C[C@@H]21,2.4%
7,Cc1cccc2c(CCNC(=O)NCCC[S+](C)[O-])c[nH]c12 (stereo not drawn),-85.3%
8,Cc1ccsc1CNCCCOc1ccccn1,54.4%
9,O=C(O)C1CCCN1c1nc(-c2ccc(Cl)c(Cl)c2)cc(C(F)(F)F)n1 (stereo not drawn),-8.45%
10,O=C(COCC1CC1)NCC(c1ccccc1)N1CCc2sccc2C1 (stereo not drawn),-122%
11,CCC[C@H]1CN(S(=O)(=O)N(C)Cc2ccccc2)C[C@@H]1N,68.1%
12,Cc1ccc(NC2CCN(C(=O)c3c(C)noc3C)CC2)nn1,-103%
13,Cc1[nH]c2ccc(C#N)cc2c1CCNc1ncnc2c1CCNCC2,-19.3%
14,Cc1nc(CN2CCCC(NCc3ccc4ccccc4c3)C2)no1 (stereo not drawn),-9.17%
15,Cc1noc(C)c1CN1CCC2(CC1)CN(c1ccccn1)CCO2,30%
16,COC1CCCN(Cc2cc(O)c3cc(C)cc(C)c3n2)C1 (stereo not drawn),-88.5%
17,CO[C@H]1CN(C(=O)OC(C)(C)C)CC1NCc1ccoc1 (stereo partly drawn),-73.1%
18,CSc1nccc(N2CCC(NCc3nc(C)cc(C)n3)CC2)n1,-119%
19,CCOc1ccc(N(C)Cc2nnc(C3CC3)o2)cc1,61.5%
20,CS(=O)(=O)NC[C@H]1Cn2c(-c3ccccc3)cnc2CO1,-21%
21,CN(C)S(=O)(=O)N1CC[C@]2(O)CCN(Cc3cccc(F)c3)C[C@@H]2C1,20.7%
22,Cc1ccc(-c2noc(CN3CCc4cncnc4C3)n2)cc1,59.7%

row,SMILES,INHIBITION
1,N#Cc1cccnc1OC1CCN(S(=O)(=O)c2c(F)cccc2F)CC1,-88.3%
2,Cc1ncc(CN2CC[C@@](C)(O)[C@H](Oc3cccc(F)c3)C2)cn1,-18.7%
3,COCCN1C[C@@H]2[C@@H](OC)CCN(Cc3ccsc3)[C@@H]2C1,66.7%
4,O=C1CC2(CCCNC2)C(=O)N1Cc1cccc(F)c1 (stereo not drawn),-47.2%
5,CN(CC1CC1)c1ccc2ccc(C(=O)NCCc3ccccc3)cn12,-46.3%
6,O=c1occ(CN2CCSCC2)c(O)c1CN1CCCC1,-7.27%
7,O=C(c1cnco1)N1CCC(Cc2ccc3ncccc3c2)CC1,67.4%
8,NC(CC1CCCC1)c1ccccc1 (stereo not drawn),66.7%
9,CC(C)[C@H]1CN(C2Cc3ccccc3C2)C[C@@H]1NS(=O)(=O)N(C)C,61.6%
10,CS(=O)(=O)N1C[C@@H]2COC[C@]2(CN2CCOCC2)C1,-107%
11,CCOc1cc(C)nc(N2CCN(C(=O)C(C)NC(C)=O)CC2)n1 (stereo not drawn),-92.3%
12,CC(C)Cn1nc(-c2ccc(C(=O)O)cc2)cc1-c1ccc(F)cc1,-57.3%
13,CC(NC1(CNS(C)(=O)=O)CCOCC1)c1ccccc1 (stereo not drawn),0.206%
14,COCCN(Cc1cnn(C)c1)c1nc2c(s1)c(C)nn2C,-50.7%
15,Cc1nc(CN2CCCC(NCc3cccc4ccccc34)C2)no1 (stereo not drawn),58.3%
16,Cc1ncc(CN2CCCC2)c2cc(C(=O)c3ccc(Br)cc3)oc12,67.5%
17,CC(=O)Nc1nc(C(=O)N2CCCC(n3nc(C)nc3C)C2)cs1 (stereo not drawn),-113%
18,COCCNc1cccc(C2CCCN2)n1 (stereo not drawn),-86.4%
19,COc1cc(F)c(NCc2nc3ccccc3n2C)cc1OC,-381%
20,O=C(NCc1cc(=O)n2c(n1)CN(CC1CC1)CCC2)c1ccsc1,-69.7%
